This passage reports growth results from PubChem BioAssay (NCI).

Some test systems named below: SR leukemia; RPMI-8226 leukemia; OVCAR-8 ovarian; OVCAR-5 ovarian; OVCAR-4 ovarian; SK-OV-3 ovarian; IGROV1 ovarian; OVCAR-3 ovarian; HS 578T breast; NCI/ADR-RES ovarian.
Holding throughout (assay): NCI-60 one-dose screen, 48 h (100 = growth as untreated, 0 = no growth, -100 = all killed)
Common to all, as to settings: 10 µM unless noted

SMILES strings stand for the structures. The panel holds about 83,000 compounds, 20% with a hit somewhere; the sample as a whole holds those more often.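 Cell lines were cultured in 96-well plates, exposed to a single compound concentration, and assessed for percent growth 48 hours later.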 Unmarked numbers belong to inactive results. The source made the active and inactive calls. Rule for the calls: active = growth percent below 10; inactive = the rest.

Regarding `CCC[CH2][Sn]1([CH2]CCC)[O]C2C(CO)OC(n3ccc(N)nc3=O)C2[O]1` (stereo not given), the growth in the experiment on SR leukemia is -30.5% (active); in the experiment with RPMI-8226 leukemia, -28.7% (active); in the experiment with OVCAR-8 ovarian, -44.7% (active); in the experiment with OVCAR-5 ovarian, -41.9% (active); in the experiment with OVCAR-4 ovarian, -53% (active); with SK-OV-3 ovarian, 28.2%. Also, the growth in the experiment with IGROV1 ovarian is -23% (active); with OVCAR-3 ovarian, -90.8% (active); in the experiment with HS 578T breast, -12.4% (active); with NCI/ADR-RES ovarian, 24.8%.

Regarding `CN(C)CCN(C)CC(C)(C)C(=O)/C=C/c1ccc(Cl)c(Cl)c1`, the growth was -25.9% [100 µM] (active) in the experiment on SR leukemia; -30.6% [100 µM] (active) with RPMI-8226 leukemia; -86.5% [100 µM] (active) in the experiment with OVCAR-8 ovarian; -93.4% [100 µM] (active) in the experiment on OVCAR-5 ovarian; -98.5% [100 µM] (active) with OVCAR-4 ovarian; -97.7% [100 µM] (active) in the experiment on SK-OV-3 ovarian. Moreover, the growth in the experiment on IGROV1 ovarian is -92.2% [100 µM] (active); in the experiment with OVCAR-3 ovarian, -98.4% [100 µM] (active); in the experiment on HS 578T breast it was -39.5% [100 µM] (active); with NCI/ADR-RES ovarian, -47.2% [100 µM] (active).

`CCCCCCCCc1cc(Cl)c(O)c(Cl)c1`: the growth with SR leukemia was 83.1%; in the experiment on RPMI-8226 leukemia, 98.3%; with OVCAR-8 ovarian, 103%; in the experiment on OVCAR-5 ovarian, 101%; in the experiment on OVCAR-4 ovarian, 115%; in the experiment with SK-OV-3 ovarian it was 101%. The growth was 133% in the experiment on IGROV1 ovarian, 101% with OVCAR-3 ovarian, 98.7% in the experiment on HS 578T breast and 103% in the experiment with NCI/ADR-RES ovarian.

`CC(=O)C1Cc2ccccc2C1=O` (stereo not given): the growth in the experiment on SR leukemia is 108%; in the experiment on RPMI-8226 leukemia, 117%; in the experiment on OVCAR-8 ovarian, 119%; in the experiment on OVCAR-5 ovarian it was 101%; in the experiment with OVCAR-4 ovarian, 104%; with SK-OV-3 ovarian, 96.1%. The growth in the experiment with IGROV1 ovarian was 116%; in the experiment with OVCAR-3 ovarian, 112%; with HS 578T breast, 103%; in the experiment with NCI/ADR-RES ovarian, 104%.

On to `Cn1c(-c2ccccc2)c(/C=C/C2=[N+](C)c3ccccc3C2(C)C)c2ccccc21`, for which the growth was 9.26% (active) in the experiment with SR leukemia; -1.71% (active) with RPMI-8226 leukemia; 2.16% (active) in the experiment on OVCAR-8 ovarian; 33.9% with OVCAR-5 ovarian; 12.2% in the experiment on OVCAR-4 ovarian; -9.3% (active) in the experiment on SK-OV-3 ovarian. In addition, the growth in the experiment on IGROV1 ovarian was 33.9%; in the experiment with OVCAR-3 ovarian it was 6.26% (active); in the experiment with HS 578T breast it was 11%; in the experiment on NCI/ADR-RES ovarian it was 86.8%.

As to `O=C(O)c1ccc2c(c1)C(=O)c1ccccc1C2=O`, the growth is 86.4% in the experiment on SR leukemia; 102% in the experiment with RPMI-8226 leukemia; 98.9% with OVCAR-8 ovarian; 101% in the experiment with OVCAR-5 ovarian; 96.7% in the experiment on OVCAR-4 ovarian; 98.8% with SK-OV-3 ovarian. In addition, the growth in the experiment on IGROV1 ovarian is 116%; in the experiment on OVCAR-3 ovarian, 99.3%; in the experiment with HS 578T breast, 95.6%; with NCI/ADR-RES ovarian, 105%.

In the case of `Oc1ccc2ccccc2c1N=Nc1nccs1`, the growth is -10% (active) in the experiment with SR leukemia; 2.25% (active) in the experiment with RPMI-8226 leukemia; 14.9% in the experiment with OVCAR-8 ovarian; 45.3% in the experiment on OVCAR-5 ovarian; 16.2% in the experiment on OVCAR-4 ovarian; 51.6% with SK-OV-3 ovarian. The growth is 184% in the experiment on IGROV1 ovarian, 1.47% (active) in the experiment on OVCAR-3 ovarian, 213% in the experiment with HS 578T breast and -22.6% (active) in the experiment on NCI/ADR-RES ovarian.

As to `CC(C)=C1C=C2CC[C@@H]3[C@](C)(CCC[C@@]3(C)C(=O)O)[C@H]2CC1`, the growth in the experiment with SR leukemia is 99%; in the experiment on RPMI-8226 leukemia, 107%; in the experiment on OVCAR-8 ovarian, 100%; in the experiment on OVCAR-5 ovarian, 96.8%; in the experiment on OVCAR-4 ovarian, 94.4%; with SK-OV-3 ovarian, 105%. Further, the growth with IGROV1 ovarian is 103%; in the experiment with OVCAR-3 ovarian it was 98.9%; in the experiment on HS 578T breast it was 110%; in the experiment with NCI/ADR-RES ovarian, 100%.

For the molecule `CCCCCCN(CCCCCC)CCCNc1nccc2ccccc12`, the growth is -9.78% (active) in the experiment with SR leukemia; -22.8% (active) in the experiment with RPMI-8226 leukemia; 12% with OVCAR-8 ovarian; 38.1% in the experiment with OVCAR-5 ovarian; 23.4% with OVCAR-4 ovarian; 41.9% in the experiment with SK-OV-3 ovarian. Further, the growth with IGROV1 ovarian was 12.5%; in the experiment with OVCAR-3 ovarian, -6.31% (active); in the experiment on HS 578T breast, 12.4%; with NCI/ADR-RES ovarian it was 19.4%.

Consider `CCOC(=O)C1=NN(c2ccccc2)C(=O)/C1=C\N1C(=O)/C(=C/c2cccc(O)c2)SC1=S`, for which the growth in the experiment with SR leukemia is 83.3%; in the experiment on RPMI-8226 leukemia, 88.1%; with OVCAR-8 ovarian, 95.8%; in the experiment on OVCAR-5 ovarian, 121%; with OVCAR-4 ovarian, 98.8%; in the experiment with SK-OV-3 ovarian, 99.8%. Moreover, the growth was 96% with IGROV1 ovarian, 106% in the experiment on OVCAR-3 ovarian, 94% in the experiment with HS 578T breast and 99.3% in the experiment with NCI/ADR-RES ovarian.

`Oc1ccccc1N=Cc1ccccc1`: the growth was 79.2% in the experiment with SR leukemia; 62.9% in the experiment with RPMI-8226 leukemia; 84% in the experiment with OVCAR-8 ovarian; 104% with OVCAR-5 ovarian; 107% in the experiment with OVCAR-4 ovarian; 104% in the experiment on SK-OV-3 ovarian. The growth was 94.5% with IGROV1 ovarian, 76.2% with OVCAR-3 ovarian, 108% with HS 578T breast and 84.6% in the experiment on NCI/ADR-RES ovarian.

In the case of `CCCCN(CCCC)CCCCCCCCCCO`, the growth in the experiment with SR leukemia is 81%; with RPMI-8226 leukemia, 133%; in the experiment on OVCAR-8 ovarian it was 107%; in the experiment with OVCAR-5 ovarian, 97.3%; in the experiment with OVCAR-4 ovarian it was 93.4%; with SK-OV-3 ovarian it was 109%. The growth was 94% in the experiment on IGROV1 ovarian, 104% in the experiment with OVCAR-3 ovarian, 105% with HS 578T breast and 103% with NCI/ADR-RES ovarian.

For the molecule `O=C(Cc1ccccc1)C(F)(F)F`, the growth was 94.7% with SR leukemia; 106% in the experiment on RPMI-8226 leukemia; 103% in the experiment on OVCAR-8 ovarian; 99.5% in the experiment with OVCAR-5 ovarian; 106% in the experiment with OVCAR-4 ovarian; 101% with SK-OV-3 ovarian. Also, the growth with IGROV1 ovarian is 101%; with OVCAR-3 ovarian, 101%; with HS 578T breast, 111%; in the experiment on NCI/ADR-RES ovarian, 104%.

Consider `O=C1C(=O)c2cccnc2-c2ncccc21`, for which the growth in the experiment with SR leukemia was -45.5% (active); with RPMI-8226 leukemia, -29.7% (active); in the experiment on OVCAR-8 ovarian it was -33% (active); with OVCAR-5 ovarian it was -57.6% (active); with OVCAR-4 ovarian, -100% (active); in the experiment with SK-OV-3 ovarian, -32.8% (active). Further, the growth was -53.8% (active) in the experiment on IGROV1 ovarian, -100% (active) in the experiment with OVCAR-3 ovarian, -47.5% (active) in the experiment with HS 578T breast and -96.3% (active) in the experiment with NCI/ADR-RES ovarian.

Consider `CC1=CC(=O)C=CC1(C)C(Cl)(Cl)Cl` (stereo not given), for which the growth in the experiment with SR leukemia was 94.2%; with RPMI-8226 leukemia, 104%; in the experiment with OVCAR-8 ovarian, 90.3%; in the experiment with OVCAR-5 ovarian, 101%; with OVCAR-4 ovarian, 114%; with SK-OV-3 ovarian, 94.3%. For the same molecule, the growth was 100% in the experiment with IGROV1 ovarian, 116% in the experiment on OVCAR-3 ovarian, 93.1% with HS 578T breast and 102% with NCI/ADR-RES ovarian.
